# Data taken from PubChem BioAssay.
# Biological target: Left-right determination factor 2 (Homo sapiens) (UniProt O00292)
# Experiment: small molecules binding LEFTY2 protein – biochemical, small-molecule microarray, 635 nm fluorescence scan, primary screen (AID 1110)
# Details: higher = more signal
# Left-right determination factor 2 (Homo sapiens), sequence (O00292 whole entry, looked up): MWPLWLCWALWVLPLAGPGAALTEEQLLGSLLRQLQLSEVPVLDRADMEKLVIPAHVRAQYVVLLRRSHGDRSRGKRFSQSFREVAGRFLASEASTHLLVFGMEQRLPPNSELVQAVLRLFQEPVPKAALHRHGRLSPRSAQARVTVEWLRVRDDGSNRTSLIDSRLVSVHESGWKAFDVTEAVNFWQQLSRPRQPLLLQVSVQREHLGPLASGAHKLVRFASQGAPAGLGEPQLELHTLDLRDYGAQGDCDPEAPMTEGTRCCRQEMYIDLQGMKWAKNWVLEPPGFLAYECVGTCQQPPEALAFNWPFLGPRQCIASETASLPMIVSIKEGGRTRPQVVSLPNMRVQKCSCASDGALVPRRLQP
row,SMILES,composite z-score
1,CC(C)[Si]1(C(C)C)OCc2cc(C3CC3)nc(-c3ccc(Oc4ccccc4)cc3)c21,-0.168
2,O=C1NC(=O)C2C1C=CC(C(O)c1ccco1)N2Nc1ccc(Cl)cc1Cl (stereo not given),-0.39
3,Cc1ccc(N2C(=O)c3ccccc3[C@@H](C(=O)NCCCN(C)C)[C@@H]2c2ccc(CO)cc2)nc1,-0.14
4,CCCCCCc1nc(Cc2cc(OC)c(OC)c(OC)c2)cc2c1[Si](C(C)C)(C(C)C)OC2,0.186
5,CCOC(=O)C1=C[C@@H](C(C)(C)C)N(S(=O)(=O)c2ccc(C)cc2)[C@H]1c1cccc2ccccc12,-0.49
6,COc1cc2c(cc1O)C(c1cccs1)N(Cc1cc3c(cc1Br)OCO3)CC2 (stereo not given),0.236
7,C=CCNC(=O)[C@@H]1[C@H]2C(=O)O[C@H](c3ccccc3)[C@H](c3ccccc3)N2[C@H](c2ccccc2OCCO)[C@@]12C(=O)Nc1ccc(C#CCC(C(=O)OC)C(=O)OC)cc12,-0.034
8,C=CCN1C(=O)[C@]2(CCS(=O)(=O)c3ccccc3)N=C(c3ccc(OCCCO)cc3)O[C@@H]2c2ccccc21,0.59
9,CC(c1ccccc1)C(O)C1C=CC2C(=O)N(C)C(=O)C2N1Nc1ccccc1 (stereo not given),-0.541
10,N#Cc1ccc(NN2C(C(O)c3ccc(Br)cc3)C=CC3C(=O)N(c4ccccc4)C(=O)C32)cc1 (stereo not given),0.503
11,COc1ccc([Si](C)(C)[C@@H]2[C@@H](CCO)O[C@]3(C(=O)N(Cc4cccc(NC(=O)[C@H](C)O)c4)c4ccccc43)[C@H]2C)cc1,0.0544
12,CCCCC(CC)C(O)C1C=CC2C(=O)N(C)C(=O)C2N1Nc1ccccc1 (stereo not given),-0.303
13,COCCOC(=O)N1C(=O)[C@@]2(c3cc(C#CCCO)ccc31)[C@H](c1ccc(OCCO)cc1)N1[C@H](c3ccccc3)[C@H](c3ccccc3)OC(=O)[C@H]1[C@@H]2C(=O)Nc1nc2ccccc2s1,0.95
14,[N-]=[N+]=NCc1ccccc1[C@@H]1OC(c2ccc(OCCCO)cc2)=N[C@]1(CCS(=O)(=O)c1ccccc1)C(=O)O,-0.151
15,O=C1C[C@]2(c3ccc([N+](=O)[O-])cc3)C(=O)N(C3CC3)c3cc(CO)ccc3[C@H]2N1CC12CC3CC(CC(C3)C1)C2,-1.6
16,CCCC[C@@H]1C[C@H]1[C@@H](NC(=O)c1cccs1)c1ccccc1C(F)(F)F,-0.363
17,O=C(Cc1ccccc1)[C@H]1C2C=CCCC(c3ccccc3)=C2CN1Cc1ccccc1 (stereo not given in full),0.174
18,COC(=O)[C@]1(CCS(=O)(=O)c2ccccc2)N=C(c2ccc(OCCCO)cc2)O[C@@H]1c1ccccc1N=[N+]=[N-],0.744
19,COCCOC(=O)N1C(=O)[C@@]2(c3cc(C#CC4=CCCCC4)ccc31)[C@H](c1ccccc1OCCO)N1[C@H](c3ccccc3)[C@H](c3ccccc3)OC(=O)[C@H]1[C@@H]2C(=O)N1CCN(c2ncccn2)CC1,0.718
20,CN(C)C(=O)[C@@]1(Cc2ccccc2)N=C(c2ccc(OCCCO)cc2)O[C@H]1c1ccccc1,-0.469
21,COc1ccc(C#Cc2ccc3c(c2)[C@]2(C(=O)N3)[C@H](C(=O)O)[C@H]3C(=O)O[C@H](c4ccccc4)[C@H](c4ccccc4)N3[C@@H]2c2ccc(O)cc2)cc1,-0.67
22,CCCCC[C@H]1OC[C@@]23C=C(Br)[C@@H](CC12)[C@@]1(CO1)C3=O (stereo not given in full),0.058
23,CC1CC/C=C\[C@H]2OC34C=CCN(c5ccc(Cl)cc5)C(=O)[C@H]3N(C(C)CO)C(=O)[C@]4(C)C2C(=O)O1 (stereo not given in full),-0.707
24,COc1cc2c(cc1O)C(C1CC1)N(Cc1cccc(OC(F)(F)F)c1)CC2 (stereo not given),-0.116
25,COc1cc(C(O)C2C=CC3C(=O)N(C)C(=O)C3N2Nc2ccccc2)cc(OC)c1OC (stereo not given),-0.129
26,[N-]=[N+]=NCc1ccccc1[C@H]1OC(c2ccc(OCCCO)cc2)=N[C@@]1(Cc1ccccc1N=[N+]=[N-])C(=O)NCC(O)CO (stereo not given in full),-0.591
27,COC(=O)[C@@]1(Cc2ccc(OC)cc2)[C@H]2c3cc(C(=O)N(C)C)n(Cc4ccc(OC(F)(F)F)cc4)c3C[C@H]2CN1C(=O)c1ccccc1,-0.0954
28,C=C(/C(=C/C[C@H](OC(C)=O)c1ccc(CO)o1)c1cnc2ccccc2c1)C(C)C,0.552
29,Cc1ccc(S[C@]2(C(=O)NCc3ccccc3)CC(=O)N(C3CCCCC3)[C@@H]2c2ccc(CO)cc2I)cc1,-0.364
30,COc1ccc([Si](C)(C)[C@@H]2[C@@H](CC(=O)N3Cc4ccccc4C[C@H]3CO)O[C@]3(C(=O)N(Cc4ccc(N5C(=O)c6cccc7cccc5c67)cc4)c4ccccc43)[C@H]2C)cc1,0.987
